Screening results as filed in PubChem.
FLuc modulator = counter-screen for miR-21 project: firefly luciferase inhibitors or activators | Potency, µM (series often up to 57.5 µM), without a hit: at the top dose activity change, negative = inhibition, most hits filed as inhibitors | 360,000 tested, 6.9% active | purified FLuc, Km substrates, luminescence inhibition | P08659;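 note: plate controls were vehicle for no effect and reference inhibitor for full effect; nearly all actives have a fitted effect of over 55% in size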
Target sequence (P08659 whole entry, looked up): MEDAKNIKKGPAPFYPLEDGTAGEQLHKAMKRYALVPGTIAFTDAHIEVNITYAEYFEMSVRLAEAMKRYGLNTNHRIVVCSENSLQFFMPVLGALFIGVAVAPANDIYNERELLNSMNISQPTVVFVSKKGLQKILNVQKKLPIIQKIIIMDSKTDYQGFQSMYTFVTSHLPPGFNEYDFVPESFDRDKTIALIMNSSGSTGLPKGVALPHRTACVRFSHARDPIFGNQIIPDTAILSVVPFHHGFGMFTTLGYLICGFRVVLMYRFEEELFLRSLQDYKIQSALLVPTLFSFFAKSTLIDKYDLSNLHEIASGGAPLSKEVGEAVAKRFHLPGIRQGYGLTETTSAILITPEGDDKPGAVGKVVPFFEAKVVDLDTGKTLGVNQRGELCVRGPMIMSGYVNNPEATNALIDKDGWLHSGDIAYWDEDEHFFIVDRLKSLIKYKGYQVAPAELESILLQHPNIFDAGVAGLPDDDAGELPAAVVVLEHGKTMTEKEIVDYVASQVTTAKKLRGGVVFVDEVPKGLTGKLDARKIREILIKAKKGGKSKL
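Purified P. pyralis luciferase (10nM final) with 10uM D-luciferin and 10uM ATP (Km levels) in 50mM Tris acetate pH 7.5, 10mM Mg acetate, 0.01% Tween-20, 0.05% BSA; qHTS 6-point titration, ~60 µM downward; luminescence read.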
ELG1 genotox = genotoxicity induction in ELG1-luciferase HEK293T cells; HEK293T ELG1-luciferase reporter, luminescence, 16 h; Potency, µM (highest dose often 46 µM), without a hit: top-dose activity change, positive = activation, usual class: activators; 330,000 tested, 1.3% active; note: % of control where 0% means no effect; nearly all actives have a fitted effect of over 60% in size
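Step 1: seed 2,000 HEK293T ELG1-luciferase cells per well. Step 2: add compound or DMSO, incubate 16 hr at 37 °C. Step 3: ONE-Glo, 30 min at room temperature, read luminescence.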
Luc counter = blocks Kinase-Glo luciferase, a counter-screen artifact | Q27757 | Kinase-Glo luciferase, ATP luminescence, 8 min | Potency, µM (titrated, usually from 38.3 µM), inactives show at the top dose activity change, negative = inhibition, hits mostly inhibitors | 200,000 tested, 0.28% active | AID 1379; note: % is set by controls: 0 for no effect and ±100 for the full control effect; nearly all actives have a fitted effect of over 60% in size
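Luminescence was the read-out, taken after 8-minute incubation at ambient temperature. Luciferase turned over luciferin with 10 uM ATP in imidazole pH 7.2 buffer containing KCl, MgCl2, Tween 20 and BSA.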
SMN2 splice up = enhancers of SMN2 splice variant expression; HEK293 SMN2-luciferase splicing reporter, luminescence, 30-36 h; Potency, µM (top dose mostly 46.1 µM), inactives show at the top dose activity change, positive = activation, actives largely listed as activators; 210,000 tested, 2.8% active; AID 1458; note: % of control where 0% means no effect; nearly all actives have a fitted effect of over 55% in size
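HEK293 cells carry an SMN2 minigene-luciferase reporter in which exon 7 inclusion puts luciferase in frame. Cells were seeded at 2000 cells/well, attached for 10-12 hours, then exposed to compounds for 30-36 hours at 37C before ONE-Glo luminescence.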
NPC1 prom act = activates the NPC1 promoter; 320,000 tested, 2.4% active; Huh7 NPC1 promoter luciferase reporter, 24 h; AID 485313; Potency, µM (doses to about 9.22 µM), inactives show top-dose activation, usual class: activators; note: % of control where 0% means no effect; nearly all actives have a fitted effect of over 60% in size
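Readout is luciferase luminescence, reflecting NPC1 promoter activation in stably transfected Huh7 cells after 24 h compound exposure at 37 °C in reduced-serum medium with 10% FBS.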
Rab9 promoter act = activates the Rab9 promoter; Huh7 Rab9 promoter-luciferase reporter, luminescence, 24 h; 320,000 tested, 2.8% active; Potency, µM (highest dose often 9.22 µM), for inactives: at the top dose activation, negative = inhibition, hits mostly activators; AID 485297; note: % of control where 0% means no effect; nearly all actives have a fitted effect of over 60% in size
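Quantitative HTS format; Huh7 Rab9-luciferase reporter cells (1500/well) receive compound 2 h post-plating, incubate 24 h at 37 °C, then get luciferase reagent for 10 min before luminescence reading.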
* = called active by the depositor; ? = inconclusive; · = no result given; [ ] = remark or other dose. The list is not random: actives were taken first. Their share in the collection is about 7.4%. Calls come from the whole dose curve; as a rule, active = well fitted curve in the direction sought with a large enough effect; inconclusive = small, poorly fitted or top-dose-only effect, or another doubt; inactive = no such curve, though single readings can be large; an effect the other way counts as inactive or inconclusive. Potency is the fitted concentration of half-maximal effect.

SMILES	FLuc modulator	ELG1 genotox	Luc counter	SMN2 splice up	NPC1 prom act	Rab9 promoter act
O=C(c1ccco1)N1CCN(C(=O)c2cn(-c3ccccc3)nc2-c2ccc(F)cc2)CC1	4.8µM*	5%	·	·	5%	12%
Cc1nc(-c2ccc(C(=O)Nc3ccc(F)cc3)cc2)cs1	0.76µM*	21µM*	?	8%	?	?
C(=C\c1ccccc1)/C=N/N1CCN(c2ccccn2)CC1	12µM*	4.1µM*	-7%	?	?	?
Nc1cc(-c2ccccc2)ccc1O	24µM*	3%	-1%	-1%	12%	1%
COc1ccc(/C=C/C=N/NC(=O)COc2ccc(OC)cc2)cc1	4.8µM*	1%	-4%	23%	13%	19%
CN(C)S(=O)(=O)c1ccc(C(=O)NCCOc2ccc(F)cc2)cc1	?	13µM*	-5%	20%	26%	?
O=C(Cc1ccc(F)cc1)NCCc1csc2nc(-c3ccccc3F)nn12	2%	·	·	·	·	·
CCOc1ncccc1C(=O)OCC(=O)Nc1ccc(-c2nc3ccc(C)cc3s2)cc1	5.4µM*	7.3µM*	3%	1.6µM*	0.45µM*	0.35µM*
COc1cccc(NC(=O)CSc2nnc(NC(=O)C3CC3)s2)c1	-19%	0%	·	·	-2%	2%
O=C(Nc1ccc(-c2noc(COc3ccccc3Cl)n2)cc1)c1ccco1	11µM*	?	-26%	11µM*	3.2µM*	?
Clc1ccc(-c2csc(N3CCSCC3)n2)cc1	12µM*	?	3%	14%	1%	23%
CCOC(=O)c1cc(-c2ccc(C)cc2)nc2nc(SC)[nH]c(=O)c12	4.8µM*	-1%	-1%	6%	-2%	-1%
COc1ccc(O)cc1	·	10%	·	-11%	·	·
O=C(O)COc1ccc(Br)cc1/C=N\Nc1ccccn1	?	0%	·	·	0%	6%
CCC(=O)NC1(C(F)(F)F)C(=O)Nc2c1c(=O)[nH]c(=O)n2CC(C)C (stereo not given)	-1%	0%	·	·	-6%	-3%
CC(C)Oc1ccc(CNC(=O)c2ccc(NC(=O)N3CC(C)Sc4ccccc43)cc2)cc1 (stereo not given)	-10%	·	·	-22%	·	·
Cc1cc(C(=O)COc2ccccc2Cl)c(C)n1-c1ccc2c(c1)OCO2	21µM*	?	-2%	?	19%	25%
O=C(O)c1ccc(S(=O)(=O)N2CCCC2)cc1	0%	-5%	·	·	0%	4%
Cc1ccsc1C(=O)OCC(=O)c1ccc[nH]1	13µM*	?	·	·	?	2.8µM*
CCn1c(NCc2ccc(N(C)C)cc2)nc2ccccc21	13µM*	?	0%	27%	16%	14%
COC(=O)/C=C1/S/C(=N/N=C/c2ccco2)NC1=O	?	2%	·	·	-1%	2%
CC(=O)c1ccc(N=C2SCCCN2C(=O)C2CCCC2)cc1	1%	2%	-2%	-5%	0%	29%
O=C(CCCCCN1C(=O)c2ccccc2C1=O)Nc1ccc2c(c1)OCCO2	?	0%	-2%	2%	7%	-1%
Cc1ccc(-c2cc(C(=O)Nc3cccc(S(=O)(=O)N(C)C)c3)c3ccccc3n2)o1	9.5µM*	-9%	·	·	-6%	16%
Cc1cc(C)c(C(=O)COC(=O)C2CC3CCCC(C2)C3=O)c(C)c1 (stereo not given)	0%	0%	·	·	2%	0%
SMILES	FLuc modulator	ELG1 genotox	Luc counter	SMN2 splice up	NPC1 prom act	Rab9 promoter act
CC(=O)/C=C(\C)N=Nc1c(O)[nH]c2ccccc12	13µM*	8%	·	·	-1%	-1%
CC(=O)Nc1sc2c(c1C#N)CCCCC2	?	17%	-1%	21%	15%	15%
O=C(NNC(=O)c1cc(-c2ccccc2)nc2ccccc12)c1csc(N2CCOCC2)n1	?	-16%	·	·	-4%	5%
CC1C(c2ccccc2)N(C)C(c2ccccc2)C(C)C1(O)C#Cc1ccccc1 (stereo not given)	0%	-3%	0%	-29%	-2%	0%
O=C(CSc1nc(=O)n2ccccc2n1)NCc1ccccc1Cl	2%	2%	·	·	-3%	-7%
CSc1nnc(-c2ccc([N+](=O)[O-])cc2)o1	-3%	10%	-2%	·	-4%	12%
COc1ccc2[nH]c(C(=O)N3CCC(n4nccc4NC(=O)C4CC4)CC3)c(C)c2c1	-1%	2%	·	·	-8%	-9%
CC1CCN(S(=O)(=O)CCNC(=O)c2ccccc2)CC1	5%	-1%	·	·	-3%	3%
O=C(NC(=S)Nc1ccccc1Br)c1ccc2c(c1)OCO2	9.5µM*	?	·	·	?	11%
CC(C)Cn1c(=O)c2ccccc2n2c(CCC(=O)Nc3ccc(F)c(F)c3)nnc12	-1%	·	·	-9%	·	·
O=C(O)CC1S/C(=N/N=C/C=C/c2ccccc2[N+](=O)[O-])NC1=O (stereo not given)	0%	-1%	-3%	14%	2%	0%
Clc1ccccc1Nc1nnc(-c2ccncc2)s1	0.95µM*	?	1.3µM*	3.2µM*	0.56µM*	0.45µM*
Cc1ccc(N=Cc2nc(-c3ccco3)oc2O)cc1	4.3µM*	?	4%	12%	1%	8%
CCOC(=O)C1=C(CN2CCN(c3cc(C)ccc3C)CC2)NC(=O)NC1c1ccc(Cl)cc1 (stereo not given)	2%	·	·	-50%	·	·
CSc1ncccc1C(=O)OCC(=O)c1cccc(Br)c1	?	0%	0%	7%	6%	2%
COc1ccc(-c2cc(-c3ccccc3)nc3ncnn23)cc1	-3%	-13%	-3%	-46%	-4%	-30%
CCCCNC(=O)C1CC(c2cccc(F)c2)=NO1 (stereo not given)	15µM*	?	·	·	?	?
COc1ccc(C(=O)Nc2cc(C)c(NC(=O)c3ccccn3)cn2)cc1	1.1µM*	2%	·	·	?	?
COCCn1c(=O)c(-c2ccc(F)cc2)nc2cnc(OCc3ccccc3)nc21	·	·	-1%	4%	·	·
Nc1nnc(-c2ccccc2[N+](=O)[O-])o1	-8%	2%	1%	-1%	-1%	-5%
COc1cc(C(=O)NCc2ccc(OCCN(C)C)cc2)cc(OC)c1OC	4%	23µM*	-4%	?	-4%	-1%
COc1ccc(C(=O)N2CCC3(CC2)CCN(c2ccccc2)CC3)cc1	·	·	1%	-52%	·	·
CCOC(=O)C/C(=N\Nc1ncnc2ccccc12)c1ccccc1	?	5%	·	·	17%	?
C=CCOc1c(CNc2ccc(C(=O)O)cc2)cccc1OC	-19%	2%	4%	?	7%	-2%
